We go through 14 compounds from ChEMBL document CHEMBL1157539, “Thousands of chemical starting points for antimalarial lead identification” (Nature, 2010).

As usually defined, the Inhibition is the relative decrease from the control value, in per cent. Read a high Inhibition as a response far below the control.

For the assay, the system named is Plasmodium falciparum. Briefly: GSK_TCMDC: Inhibition of Plasmodium falciparum 3D7 in whole red blood cells, using parasite LDH activity as an index of growth. Test compounds present at 2uM. It is filed as functional.
Compound `Br.CCN(CC)CCn1c(=N)n(CC(=O)c2ccc(-c3ccccc3)cc2)c2ccccc21` showed an Inhibition of 83%.
In turn, `COc1ccc(CN(C)CCCc2ccc(NC(=O)c3cccc4c(O)c5ccccc5nc34)cc2)cc1OC` showed an Inhibition of 99%.
`COc1ccc(N2CCN(CCCCNC(=O)c3ccc(NC(=O)c4cccc(Cl)c4)cc3)CC2)c(OC)c1` gave an Inhibition of 100%.
The compound `Cl.Nc1c(I)cc(C(=O)Nc2ccc3nc4c(c(N)c3c2)CCCC4)cc1I` came in with an Inhibition of 100%.
Then `Br.CC1CCC2(CC1)N=C(N)N=C(N)N2OCc1ccc(Br)c2ccccc12` (centres undefined), with 96%; and `Cc1[nH]c(C)c(-c2ccc(CCc3ccc(F)cc3F)cc2)c(=O)c1Br`, with 97%; and `CC(C(=O)OCCOCn1cnc2c(=O)[nH]c(N)nc21)N(C)C(=O)OC(C)(C)C` (centres undefined), with 87%.
For `O=C(/C=C/c1ccc(-c2ccccc2)cc1)NCCCCCN1CCC(c2c[nH]c3ccccc23)CC1` the value was 97%; for `O=[N+]([O-])c1ccc(N2CCCN(C(=S)Nc3ccc(F)cc3Br)CC2)nc1`, 100%.
For `COc1ccc(CC(=O)NC(CCN2CCC3(CC2)CN(S(C)(=O)=O)c2ccccc23)c2ccc(Cl)c(Cl)c2)cc1OC` (centres undefined) the value was 92%; for `Cc1cccc2nc(-c3cccc(-c4cccc(NC(=O)CN5CCN(C)CC5)c4)c3)[nH]c12`, 100%.
For `COC(=O)c1cccc(CNCc2cccc(-c3ccc(-c4nc5ccccc5[nH]4)s3)c2)c1.O=C(O)C(F)(F)F`, the Inhibition was 93%.
The compound `CC(C)c1ccc(NC(=O)Nc2ccc(CCNCCCc3ccccc3)cc2)cc1` displayed an Inhibition of 100%.
As to `COc1ccc2[nH]c(C)cc(=NN=Cc3ccc(F)cc3)c2c1`, the Inhibition is on record as 100%.
